ELG1 genotoxic: qHTS screen for small molecules that induce genotoxicity in human embryonic kidney (HEK293T) cells expressing luciferase-tagged ELG1 | AID 504466, 2011 | HEK293T ELG1-luciferase reporter, luminescence, 16 h | hit rate 1.3% among 330,000 | Potency, µM (highest dose often 46 µM), usual class: activators; note: nearly all actives have a fitted effect of over 60% in size
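Step 1: seed 2,000 HEK293T ELG1-luciferase cells per well. Step 2: add compound or DMSO, incubate 16 hr at 37 °C. Step 3: ONE-Glo, 30 min at room temperature, read luminescence.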
Luc counter: Counterscreen for Luciferase (Kinase-Glo TM) Inhibition. Luciferin 4-monooxygenase (Photuris pensylvanica), Q27757. Kinase-Glo luciferase, ATP luminescence, 8 min. Potency, µM (doses to about 38.3 µM), usual class: inhibitors. hit rate 0.28% among 200,000. AID 1379, 2008; note: nearly all actives have a fitted effect of over 60% in size
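Inhibition of Kinase-Glo luciferase light generation was assessed at 10 uM ATP in pH 7.2 imidazole buffer, with luminescence measured after eight minutes at ambient temperature.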
FLuc modulator: qHTS profiling assay for firefly luciferase inhibitor/activator using purifed enzyme and Km concentrations of substrates (counterscreen for miR-21 project); Luciferin 4-monooxygenase (Photinus pyralis), P08659; purified FLuc, Km substrates, luminescence inhibition; Potency, µM (series often up to 57.5 µM), hits mostly inhibitors; hit rate 6.9% among 360,000; note: nearly all actives have a fitted effect of over 55% in size
Target sequence (P08659 whole entry, looked up): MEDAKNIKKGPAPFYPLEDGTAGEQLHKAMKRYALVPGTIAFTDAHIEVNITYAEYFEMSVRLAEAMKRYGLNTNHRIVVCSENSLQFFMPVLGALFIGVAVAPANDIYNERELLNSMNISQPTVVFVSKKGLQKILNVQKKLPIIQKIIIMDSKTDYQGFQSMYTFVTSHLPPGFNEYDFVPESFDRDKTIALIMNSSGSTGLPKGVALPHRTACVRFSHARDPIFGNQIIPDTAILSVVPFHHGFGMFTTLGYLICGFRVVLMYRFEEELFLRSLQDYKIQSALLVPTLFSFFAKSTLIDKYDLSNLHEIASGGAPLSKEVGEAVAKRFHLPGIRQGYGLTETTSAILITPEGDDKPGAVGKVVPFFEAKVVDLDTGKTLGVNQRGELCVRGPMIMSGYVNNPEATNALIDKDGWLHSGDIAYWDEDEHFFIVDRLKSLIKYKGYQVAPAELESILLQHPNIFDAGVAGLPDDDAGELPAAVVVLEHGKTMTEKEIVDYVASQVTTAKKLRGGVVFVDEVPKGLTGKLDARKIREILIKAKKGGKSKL
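Purified P. pyralis luciferase, 10 nM final, with Km-level 10 uM D-luciferin and 10 uM ATP in 50 mM Tris acetate pH 7.5, 10 mM Mg acetate, 0.01% Tween-20, 0.05% BSA; 6-point qHTS titration about 60 µM downward; luminescence read.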
NPC1 prom act: qHTS Assay for NPC1 Promoter Activators | Huh7 NPC1 promoter luciferase reporter, 24 h | Potency, µM (titrated, usually from 9.22 µM), most hits filed as activators | hit rate 2.4% among 320,000; note: nearly all actives have a fitted effect of over 60% in size
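Huh7 reporter cells (NPC1 promoter driving luciferase) are dosed with compound for 24 h at 37 °C, 5% CO2; luciferase detection reagent is then added and luminescence measured after 10 min at ambient temperature.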
SMN2 splice enh: qHTS Assay for Enhancers of SMN2 Splice Variant Expression. HEK293 SMN2-luciferase splicing reporter, luminescence, 30-36 h. Potency, µM (series often up to 46.1 µM), hits mostly activators. hit rate 2.8% among 210,000; note: nearly all actives have a fitted effect of over 55% in size
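HEK293 cells carry an SMN2 minigene-luciferase reporter in which exon 7 inclusion puts luciferase in frame. Cells were seeded at 2000 cells/well, attached for 10-12 hours, then exposed to compounds for 30-36 hours at 37C before ONE-Glo luminescence.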
Rab9 promoter act: qHTS Assay for Rab9 Promoter Activators; Huh7 Rab9 promoter-luciferase reporter, luminescence, 24 h; Potency, µM (titrated, usually from 9.22 µM), actives largely listed as activators; hit rate 2.8% among 320,000; note: nearly all actives have a fitted effect of over 60% in size
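Huh7 cells stably carrying Rab9 promoter–luciferase reporter, plated 1500 cells/well, compound added after 2 h and incubated 24 h at 37 °C; luciferase luminescence then read after 10 min with detection reagent.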
A number is an active result; n = inactive; u = inconclusive; x = not tested or not shown; [ ] = dose if it differs, or a comment. A selection: hits, their analogues and other compounds. The true share with any hit is near 7.3%. Calls come from the whole dose curve; as a rule, active = well fitted curve in the direction sought with a large enough effect; inconclusive = small, poorly fitted or top-dose-only effect, or another doubt; inactive = no such curve, though single readings can be large; an effect the other way counts as inactive or inconclusive.

SMILES	ELG1 genotoxic	Luc counter	FLuc modulator	NPC1 prom act	SMN2 splice enh	Rab9 promoter act
O=C(NCC1CCCO1)c1ccccc1-c1nc(-c2ccc(F)cc2)no1 (stereo unspecified)	n	n	u	n	n	n
O=C(CN1CCCCC1)N1c2ccccc2Oc2ccccc21	n	n	n	n	n	n
COc1ccc(/C=C/C(=O)c2ccc3c(c2)OCO3)c(OC)c1	5.8µM	u	2.1µM	3.2µM	16µM	2.8µM
Cc1ccc(C(=O)/C=C2\NCCNC2=O)cc1	u	n	5.4µM	1.4µM	2.8µM	0.89µM
CC(C)C(=O)Nc1cccc(-c2nc3ccccc3o2)c1	u	n	n	n	n	n
CC1CCN(C(=O)COC(=O)c2n[nH]c3ccccc23)CC1	u	n	u	3.5µM	u	3.2µM
CCCn1c(C)cc(/C=C(\C#N)C(=O)OCC(=O)NC(=O)NC(C)(C)C)c1C	n	n	17µM	n	n	n
Nc1nn(-c2cccc(F)n2)cc1-c1ccccc1	2.9µM	n	3µM	2µM	14µM	0.63µM
Cc1ccc(C(=O)NCC(=O)OCC(=O)NCCNC(=O)COC(=O)CNC(=O)c2ccc(C)cc2)cc1	n	x	n	n	x	n
COc1ccc2oc(C(=O)Nc3nccs3)c(C)c2c1	0.52µM	x	0.54µM	1.1µM	x	1.1µM
COc1ccc([N+](=O)[O-])cc1/C=N/NC(=O)c1nonc1N	n	n	n	n	n	n
CC(C)c1ccc(NC(=O)C2=NNC(=O)CC2)cc1	u	x	12µM	2.82µM	x	3.16µM
CC1(C)Cc2c(cnn2-c2ccc(F)cc2)C(NC(=O)CN2CCCCC2=O)C1 (stereo unspecified)	n	x	19µM	n	x	n
CC(=O)c1c(C)[nH]c(C(=O)OCC(=O)N2CCc3ccccc32)c1C	n	x	n	4µM	x	u
COc1ccc(/C=C2\Oc3cc(OCC(=O)N4CCC[C@H]4C(=O)O)ccc3C2=O)c(OC)c1	n	x	12µM	n	x	n
O=C(O)c1cccc(N/N=C/c2ccc(OC(F)(F)F)cc2)c1	u	x	0.067µM	u	x	0.032µM
CCOC(=O)c1cc(-c2ccccc2)n(CCC(=O)NCCc2cccc(C)c2)c1C	x	x	n	x	x	x
O=C(Nc1ccccc1)Nc1cccn(Cc2c(F)cccc2Cl)c1=O	n	n	11µM	n	x	u
O=c1[nH]c(C2CCN(S(=O)(=O)c3ccc4c(c3)OCCO4)CC2)nc2c1nnn2Cc1cccc(F)c1	n	x	n	n	x	n
CCOC(=O)c1c(N)sc(C(=O)N(CC)CC)c1C	n	n	n	n	x	n
CN(C)c1ccc(/C=N/n2ncc3ccccc32)cc1	u	n	11µM	n	8.9µM	u
CCS(=O)(=O)N1CCCc2cc(C(=O)Nc3cccc(C(C)=O)c3)ccc21	x	x	n	x	x	x
CCN(CC)CCN1C(=O)C(=O)/C(=C(/O)c2ccc(OC)cc2)C1c1cccs1 (stereo unspecified)	n	n	u	n	n	n
Cc1ccnc(NS(=O)(=O)c2ccc(NC(=O)C3CCCCC3C(=O)O)cc2)n1 (stereo unspecified)	n	n	n	n	n	n
CCCc1cc(C(N)=O)c(NC(=O)c2ccoc2C)s1	n	n	u	n	n	n
SMILES	ELG1 genotoxic	Luc counter	FLuc modulator	NPC1 prom act	SMN2 splice enh	Rab9 promoter act
O=S(=O)([N-]c1nc2ccccc2nc1-[n+]1ccccc1)c1ccc(F)cc1	n	n	n	n	n	n
COc1ccc2oc(=O)cc(CN(C)Cc3ccccc3)c2c1	n	x	n	n	x	n
CCN(C(=O)CSc1nnc2nc(C)cc(C)n12)c1ccccc1	n	n	n	n	n	n
COc1ccc(C(=O)Nc2nc3cc4c(cc3s2)OCCO4)c(OC)c1	u	x	0.95µM	n	x	n
COCCNC(=O)NC(=O)COC(=O)c1ccc2[nH]c3c(c2c1)CCCC3	n	n	u	n	n	n
CCc1cc(C(c2ccc(OC)c(OC)c2)N2CCOCC2)c(NC(=O)c2ccccc2)s1 (stereo unspecified)	n	x	u	n	x	n
NC(=O)Cc1nc(-c2ccc(Br)cc2)cs1	n	n	u	n	n	n
CN(C)/C=N/c1nc(-c2ccc3c(c2)OCO3)cs1	u	u	16.9µM	3.98µM	14.1µM	3.55µM
O=c1[nH]c2ccc(F)cc2[nH]c1=O	n	n	n	n	n	n
O=S(=O)(NCC(c1ccco1)N1CCN(c2ccccc2F)CC1)c1ccc(F)cc1 (stereo unspecified)	n	n	n	n	n	n
CCc1ccccc1NC(=O)CN(C)C(=O)CSc1nnc(Nc2cccc(C)c2)s1	n	n	12µM	n	n	n
O=C(O/N=C1/CCCc2occc21)c1ccc(Cl)cc1Cl	n	x	5.36µM	n	x	n
Cc1cccc(NC(=O)c2ccc(COc3ccccc3)o2)n1	n	x	17µM	n	x	n
COC(=O)COc1ccc2cc(-c3ccccc3)c(=O)oc2c1	n[9.26 µM]	x	12µM	n	x	n
O=C(O)c1ccc(CNCc2cccc(Cl)c2Cl)cc1	n	n	n	n	u	n
Cc1ccc(/C(N)=N/OC(=O)CCCc2ccccc2)cc1	u	x	u	n	x	n
O=C(O)c1cc(N/N=C/c2ccc(OCc3ccccc3)cc2)ccc1Cl	u	n	6.7µM	2.5µM	11µM	0.56µM
Oc1ccc(/C=N/N=C/c2ccc(O)cc2)cc1	n	n	7.57µM	n	n	n
c1cnc2c(C3NCCc4c3[nH]c3ccccc43)cccc2c1 (stereo unspecified)	n	x	n	n	x	n
COc1ccc2c(OC)cc(-c3ccccc3)nc2c1	n	n	n	n	n	n
COC(=O)c1cc(S(=O)(=O)N2CCN(Cc3ccccc3)CC2)c[nH]1	n[9.26 µM]	x	n	n	x	n
CN(C)c1ccc(C2Nc3cccc4cccc(c34)N2)cc1	u	x	17µM	u	x	u
Cn1c2ccccc2c(=O)c2cc(C#Cc3ccccn3)ccc21	u	x	3.01µM	2.51µM	x	5.01µM
CN(C)c1cccc(C(=O)Nc2ccc3nc4n(c(=O)c3c2)CCCCC4)c1	n	n	13µM	n	n	n
Cc1ccc(NC(=O)Nc2ccccc2)cc1[N+](=O)[O-]	n	n	8.5µM	u	13µM	u
c1ccc(-c2cn3c(n2)-c2ccccc2C3)cc1	u	7.1µM	0.43µM	3.2µM	0.5µM	0.56µM
